This passage reports AC50 and outcome results from PubChem BioAssay (EPA / NIEHS).

The nature of assay [1]: BSK_MyoF_SRB: Viability Assessment in the BioMAP Diversity Plus: MyoF Assay (AID 2284267).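 Note: total protein by SRB absorbance in parallel cultures as cytotoxicity measure; cells assessed 24 h after compound addition.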 The settings on record: primary human lung fibroblasts. The method in brief:
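Lung fibroblast cultures, 24 h post-dose; fix 10% TCA, stain 0.1% SRB, read 560 nm. Signal = total protein as cytotoxicity measure; fitted relative to DMSO negative control.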

Read-out in assay [2]: Matrix Metallopeptidase 1 (MMP1), MMP1 (gene 4312)
The experiment in a line: BSK_MyoF_MMP1: BioMAP Diversity Plus: MyoF Assay for Matrix Metallopeptidase 1 (MMP1) Biomarker Activity (AID 2284268). Conditions: primary human lung fibroblasts. The method in brief:
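MMP1 measured by ELISA 24 h after dosing primary human lung fibroblasts; cytotoxicity checked in parallel cultures by sulforhodamine B total-protein staining read at 560 nm.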

Read-out in assay [3]: TIMP metallopeptidase inhibitor 1 (TIMP1), TIMP1 (gene 7076)
In words: BSK_MyoF_TIMP1: BioMAP Diversity Plus: MyoF Assay for TIMP metallopeptidase inhibitor 1 (TIMP1) Biomarker Activity (AID 2284269). The settings on record: primary human lung fibroblasts. The method in brief:
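ELISA read-out of TIMP-1 from primary human lung fibroblast cultures 24 h after compound dosing; gain of signal relative to DMSO vehicle baseline defines activity.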

Read-out in assay [4]: Matrix Metallopeptidase 3 (MMP3), MMP3 (gene 4314)
In words: BSK_BF4T_MMP3: BioMAP Diversity Plus: BF4T Assay for Matrix Metallopeptidase 3 (MMP3) Biomarker Activity (AID 2284271). Conditions: primary human bronchial epithelial cells with fibroblasts. In outline: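 MMP-3 level read by ELISA after 24 h chemical exposure of bronchial epithelial cell/dermal fibroblast co-cultures, fitted upward relative to DMSO. Parallel cultures stained with 0.1% SRB after TCA fixation gauge overt cytotoxicity.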

Read-out in assay [5]: Tissue plasminogen activator (tPA), PLAT (gene 5327)
In words: BSK_BF4T_tPA: BioMAP Diversity Plus: BF4T Assay for Tissue plasminogen activator (tPA) Biomarker Activity (AID 2284272). The settings on record: primary human bronchial epithelial cells with fibroblasts. In outline: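 tPA level quantified by ELISA at 24 h post-treatment in bronchial epithelial/dermal fibroblast co-cultures, gain of signal scored against DMSO baseline. Parallel cultures stained with 0.1% SRB (560 nm) to flag overt cytotoxicity.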

Read-out in assay [6]: Plasminogen Activator Inhibitor-1 (PAI1), SERPINE1 (gene 5054)
The experiment in a line: BSK_BF4T_PAI1: BioMAP Diversity Plus: BF4T Assay for Plasminogen Activator Inhibitor-1 (PAI1) Biomarker Activity (AID 2284273). Conditions: primary human bronchial epithelial cells with fibroblasts. The method in brief:
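PAI-1 levels quantified by ELISA 24 h post-dosing in bronchial epithelial cell plus dermal fibroblast cultures. Signal gain referenced to DMSO baseline. Sulforhodamine B total-protein staining of parallel wells checked cytotoxicity.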

A short description of assay [7]: BSK_BF4T_SRB: Viability Assessment in the BioMAP Diversity Plus: BF4T Assay (AID 2284274).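 Note: measured 24 h after compound addition.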 Conditions: primary human bronchial epithelial cells with fibroblasts. The method in brief: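 Cytotoxicity measured as total protein: cells fixed with 10% TCA, stained with 0.1% SRB, read at 560 nm. Bronchial epithelial/dermal fibroblast co-culture, 24 h after dosing, with positive-direction fitting relative to DMSO.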

Read-out in assay [8]: Interleukin-8 (IL8), CXCL8 (gene 3576)
The experiment in a line: BSK_IMphg_IL8: BioMAP Diversity Plus: IMphg Assay for Interleukin-8 (IL8) Biomarker Activity (AID 2284277). The settings on record: primary human endothelial cells with macrophages. The method in brief: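 IL-8 levels were measured by ELISA 24 h after dosing in primary human venular endothelial cell–macrophage cultures, referenced to DMSO; parallel SRB staining monitored overt cytotoxicity.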

Read-out in assay [9]: Intercellular Adhesion Molecule 1 (ICAM1), ICAM1 (gene 3383)
In words: BSK_BE3C_ICAM1: BioMAP Diversity Plus: BE3C Assay for Intercellular Adhesion Molecule 1 (ICAM1) Biomarker Activity (AID 2284278). The settings on record: primary human bronchial epithelial cells. The method in brief:
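ELISA read-out of ICAM-1 on human lung bronchial epithelial primary cells, 24 h post-dosing; positive-direction curve fit, DMSO = baseline. SRB total-protein staining of parallel cultures flagged overt cytotoxicity.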

Read-out in assay [10]: Interferon-inducible T-cell alpha chemoattractant (ITAC), CXCL11 (gene 6373)
In words: BSK_BE3C_ITAC: BioMAP Diversity Plus: BE3C Assay for Interferon-inducible T-cell alpha chemoattractant (ITAC) Biomarker Activity (AID 2284279). Conditions: primary human bronchial epithelial cells. In outline: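 ELISA read-out of I-TAC after 24 h chemical dosing of human lung primary bronchial epithelial cells; gain-of-signal fit vs DMSO baseline. Parallel SRB total-protein staining (0.1% SRB, 10% TCA fixation, 560 nm) assessed cytotoxicity.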

Read-out in assay [11]: Interleukin-8 (IL8), CXCL8 (gene 3576)
The experiment in a line: BSK_BE3C_IL8: BioMAP Diversity Plus: BE3C Assay for Interleukin-8 (IL8) Biomarker Activity (AID 2284280). The settings on record: primary human bronchial epithelial cells. The method in brief: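 Primary human bronchial epithelial cells (BE3C system) were exposed to test chemical for 24 h, and IL-8 levels were then measured by ELISA. Activity was fitted in the positive (gain-of-signal) direction against a DMSO negative-control baseline.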

Read-out in assay [12]: Epidermal growth factor receptor (EGFR), EGFR (gene 1956)
In words: BSK_BE3C_EGFR: BioMAP Diversity Plus: BE3C Assay for Epidermal growth factor receptor (EGFR) Biomarker Activity (AID 2284281). The settings on record: primary human bronchial epithelial cells. The method in brief:
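Human primary bronchial epithelial cells were exposed to compound for 24 h, and cell-surface EGFR was then quantified by ELISA. Activity was fitted in the positive direction against the DMSO vehicle baseline.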

Read-out in another assay: KRT18 (gene 3875)
The experiment in a line: BSK_BE3C_Keratin818: BioMAP Diversity Plus: BE3C Assay for Keratin 818 Biomarker Activity (AID 2284282). The settings on record: primary human bronchial epithelial cells. In outline:
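ELISA read-out of Keratin 8/18 in BE3C human bronchial epithelial cultures, 24 h post-dosing; positive-direction fit vs DMSO baseline.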

Read-out in assay [13]: Matrix Metallopeptidase 9 (MMP9), MMP9 (gene 4318)
In words: BSK_BE3C_MMP9: BioMAP Diversity Plus: BE3C Assay for Matrix Metallopeptidase 9 (MMP9) Biomarker Activity (AID 2284283). Conditions: primary human bronchial epithelial cells. In outline:
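Cells were dosed, incubated 24 h, then assayed for MMP-9 by ELISA; activity was fitted upward against DMSO. The system used human lung primary bronchial epithelial cells, with SRB total-protein staining run alongside for cytotoxicity.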

Read-out in assay [14]: Plasminogen activator inhibitor-1 (PAI1), SERPINE1 (gene 5054)
In words: BSK_CASM3C_PAI1: BioMAP Diversity Plus: CASM3C Assay for Plasminogen activator inhibitor-1 (PAI1) Biomarker Activity (AID 2284284). The settings on record: primary human coronary artery smooth muscle cells.

Read-out in assay [15]: Monocyte Chemoattractant Protein-1 (MCP1), CCL2 (gene 6347)
In words: BSK_hDFCGF_MCP1: BioMAP Diversity Plus: hDFCGF Assay for Monocyte Chemoattractant Protein-1 (MCP1) Biomarker Activity (AID 2284285). The settings on record: primary human foreskin fibroblasts. In outline:
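MCP-1 ELISA readout was taken 24 hours after dosing primary human dermal fibroblasts in the hDFCGF system, with DMSO as baseline. Parallel sulforhodamine B staining of total protein tracked overt cytotoxicity.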

Read-out in assay [16]: Vascular cell adhesion molecule 1 (VCAM1), VCAM1 (gene 7412)
The experiment in a line: BSK_IMphg_VCAM1: BioMAP Diversity Plus: IMphg Assay for Vascular cell adhesion molecule 1 (VCAM1) Biomarker Activity (AID 2284286). The settings on record: primary human endothelial cells with macrophages. The method in brief:
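ELISA read-out of VCAM-1 on venular endothelial cell/macrophage co-cultures at 24 h post-treatment, with DMSO as baseline and positive-direction fitting. Parallel sulforhodamine B total-protein staining (560 nm) served as the overt cytotoxicity measure.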

Read-out in assay [17]: urokinase Plasminogen Activator (uPA), PLAU (gene 5328)
In words: BSK_BF4T_uPA: BioMAP Diversity Plus: BF4T Assay for urokinase Plasminogen Activator (uPA) Biomarker Activity (AID 2284275). The settings on record: primary human bronchial epithelial cells with fibroblasts. The method in brief:
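uPA levels measured by ELISA at 24 hours in BF4T cultures (bronchial epithelial cells plus dermal fibroblasts) and compared with DMSO; cytotoxicity tracked in parallel cultures by sulforhodamine B staining.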

Values joined by “and” are separate entries in the source; they are usually repeats but may differ in a detail not shown here. Equal values may be shown once. A structure can be active in one record and inactive in another. Active and inactive are the calls of the source. Rule for the calls: active = hit-call score of the fitted dose curve at least 0.9, where 1 is the maximum; inactive = score below 0.9.

Regarding `O=C(O)C(F)(F)C(F)(F)C(F)(F)C(F)(F)C(F)(F)C(F)(F)C(F)(F)C(F)(F)C(F)(F)C(F)F`, the concentration at half-maximal activity (AC50) is 21.3 µM (active) and 21.9 µM (active) in assay [1]; 50.9 µM (active) in [3]; 30 µM (active) in [4]; 9.23 µM (active) and 5.95 µM (active) in [5]; 39.7 µM (active) and 30 µM (active) in assay [6]; 41.7 µM (active) and 40.8 µM (active) in assay [7]. For the same compound, the half-maximal activity concentration (AC50) in assay [9] was 20.3 µM (active) and 21.1 µM (active); in assay [10], 9.92 µM (active) and 11.3 µM (active); in assay [12] it was 7.89 µM (active); in the assay with KRT18 (gene 3875), 19.6 µM (active) and 10.5 µM (active); in assay [13], 14.2 µM (active) and 10.6 µM (active); in assay [15] it was 23.4 µM (active) and 42 µM (active). Also, the AC50 in assay [16] is 52.7 µM (active). Besides, the result in assay [2], in [3], in assay [4], in assay [8], in [11] and in assay [12] was inactive. Further, the outcome in assay [14] and in [16] was inactive.

`FC(F)(I)C(F)(F)C(F)(F)C(F)(F)I`: the half-maximal activity concentration (AC50) was 46.5 µM (active) and 53 µM (active) and 53.4 µM (active) in assay [1]; 52 µM (active) and 48.5 µM (active) in [2]; 56 µM (active) and 47.7 µM (active) and 46.9 µM (active) in [3]; 49.7 µM (active) and 50.4 µM (active) and 51.2 µM (active) in assay [4]; 45.8 µM (active) and 47.3 µM (active) in assay [6]; 51.3 µM (active) and 50.7 µM (active) and 46.5 µM (active) in [7]. For the same compound, the AC50 in assay [17] was 49.9 µM (active) and 53.8 µM (active) and 46.2 µM (active); in assay [8], 1.19 µM (active); in [9], 44.1 µM (active) and 41.4 µM (active) and 55.3 µM (active); in assay [10] it was 46.2 µM (active) and 51.9 µM (active) and 49.2 µM (active); in assay [11] it was 47.4 µM (active) and 46 µM (active); in assay [12] it was 45.3 µM (active) and 47.3 µM (active) and 46.8 µM (active). Besides, the AC50 in the assay with KRT18 (gene 3875) was 47 µM (active) and 47.5 µM (active) and 43.1 µM (active); in assay [13] it was 56.5 µM (active) and 55.2 µM (active); in [14], 45.7 µM (active) and 49.4 µM (active); in assay [15], 52.1 µM (active) and 46.6 µM (active) and 47 µM (active); in [16] it was 54 µM (active). For the same compound, the result in [2], in assay [6], in assay [8], in [11], in assay [13] and in assay [14] was inactive. Further, the result in assay [16] was inactive.

On to `CC(=O)Nc1ccc(N=Nc2cc(C)ccc2O)cc1`, for which the outcome in assay [1] and in assay [3] was inactive. In [2], the half-maximal activity concentration (AC50) is 31 µM (active).

One may read the AC50 as the concentration at which the activity in the assay is half-maximal.
